Bioassay records: PubChem, several laboratories
This is a sample that favours compounds with a hit; in the whole collection about 2.8% have one here.
Platelet DG rel = inhibitors of platelet dense granule secretion, primary screen, cell-based, MLPCN, human platelets | human platelet-rich plasma, SFLLRN dense granule ATP release, luminescence | inhibition, %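 (compounds screened at 7.5 µM in platelet-rich plasma)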 | 300,000 compounds, 0.22% hits | AID 1663, 2009;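 active means mean replicate score, as percent of positive control, at or above 50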
SENP8 block-1 = human SENP8 protease inhibitors, primary screen, biochemical, fluorescence, Nedd8 protein substrate, uHTS; Sentrin-specific protease 8 (Homo sapiens), Q96LD8; recombinant SENP8; inhibition, % at 20 µM; 360,000 compounds, 0.64% hits; in the data active means inhibition mostly above about 40%, no sharp cut-off; inactive means mostly below about 27%
Target sequence (Q96LD8 whole entry, looked up): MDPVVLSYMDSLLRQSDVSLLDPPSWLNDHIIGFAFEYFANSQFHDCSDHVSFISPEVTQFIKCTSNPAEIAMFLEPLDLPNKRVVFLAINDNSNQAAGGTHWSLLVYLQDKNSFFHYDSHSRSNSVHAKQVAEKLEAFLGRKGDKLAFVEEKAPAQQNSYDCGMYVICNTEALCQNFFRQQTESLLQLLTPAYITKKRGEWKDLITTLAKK
SENP8 block-2 = SENP8 protease inhibitors, primary screen, biochemical, luminescence; inhibition, % at 10 µM; 330,000 compounds, 1.2% hits; purified SENP8, Z-RLRGG-aminoluciferin cleavage; in the data active means inhibition above about 50%
HSP90 inh = HSP90 inhibitors, primary screen, cell lysate, luminescence. inhibition, % at 5.6 µM. 290,000 compounds, 0.91% hits. Rabbit reticulocyte lysate, luciferase refolding luminescence, 3 h. AID 1789, 2009;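 active means inhibition above the screen-wide mean plus 3 SD, computed separately per campaign, cut at about 16% in these data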;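 further: inhibitors lower the luminescence because luciferase stays unfolded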
SENP6 inh = SENP6 protease inhibitors, primary screen, biochemical, luminescence, uHTS; Sentrin-specific protease 6 (Homo sapiens), Q9GZR1; Recombinant SENP6 catalytic domain, aminoluciferin luminescence; inhibition, % at 10 µM; 330,000 compounds, 1.8% hits; AID 2599, 2010;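 active means inhibition above about 50% at the single tested dose, limit read from the data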
SENP7 block = SENP7 protease inhibitors, primary screen, biochemical, luminescence, uHTS; Sentrin-specific protease 7 (Homo sapiens), Q9BQF6; recombinant SENP7, Z-RLRGG-aminoluciferin luminescence, 40 min; inhibition, % at 5 µM; 330,000 compounds, 1.5% hits; AID 434973, 2010;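 active means inhibition above about 50% at the single test dose, limit read from the data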
Target sequence (Q9BQF6 706-1050 limits assumed): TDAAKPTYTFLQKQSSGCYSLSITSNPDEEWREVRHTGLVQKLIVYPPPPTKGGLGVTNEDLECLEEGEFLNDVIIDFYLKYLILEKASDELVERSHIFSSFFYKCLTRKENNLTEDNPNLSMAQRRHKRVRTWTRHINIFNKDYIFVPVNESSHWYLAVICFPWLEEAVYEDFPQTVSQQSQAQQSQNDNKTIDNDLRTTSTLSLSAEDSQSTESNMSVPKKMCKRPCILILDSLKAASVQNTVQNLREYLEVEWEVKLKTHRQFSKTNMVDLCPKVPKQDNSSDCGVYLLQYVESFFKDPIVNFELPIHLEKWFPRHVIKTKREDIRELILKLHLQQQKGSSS
Hits are given with their value.

`Cc1cccc(C(=O)N[C@H](C(=O)NCCc2ccc(Cl)cc2)C(C)C)c1` gave Platelet DG rel inactive, SENP8 block-1 inactive, SENP8 block-2 inactive, HSP90 inh inactive, SENP6 inh inactive and SENP7 block inactive.
Screening Cc1nn(CC(=O)Nc2ccc(Cl)cn2)c(C)c1[N+](=O)[O-] returned Platelet DG rel inactive, SENP8 block-1 inactive, SENP8 block-2 inactive, HSP90 inh inactive, SENP6 inh inactive and SENP7 block inactive.
Screening COc1cc(NS(=O)(=O)c2ccc(C)cc2)c2ncccc2c1 returned Platelet DG rel inactive, SENP8 block-1 inactive, SENP8 block-2 inactive, HSP90 inh inactive, SENP6 inh inactive and SENP7 block inactive.
For Cc1cc(O)ccc1N/C=C/c1onc(C)c1[N+](=O)[O-] the results were Platelet DG rel inactive, SENP8 block-1 inactive, SENP8 block-2 inactive, HSP90 inh inactive, SENP6 inh 87 and SENP7 block 97.
For Nc1nc(-c2ccccc2)c(N=Nc2cccc3ccccc23)s1 the results were Platelet DG rel inactive, SENP8 block-1 inactive, SENP8 block-2 inactive, HSP90 inh inactive, SENP6 inh inactive and SENP7 block inactive.
CC(C)(C)n1nc(-c2ccc(Cl)cc2)c2c(N)ncnc21 was read as Platelet DG rel 72, SENP8 block-1 inactive, SENP8 block-2 inactive, HSP90 inh inactive, SENP6 inh inactive and SENP7 block inactive.
CN(C)c1ccc(/C=C2\CCC/C(=C\c3ccccc3)C2=O)cc1 was read as Platelet DG rel inactive, SENP8 block-1 inactive and HSP90 inh inactive.
O=C(Cn1ccc2ccccc2c1=O)NCCC(=O)Nc1cccc(Cl)c1 was read as Platelet DG rel inactive, SENP8 block-1 inactive, SENP8 block-2 inactive, HSP90 inh inactive, SENP6 inh inactive and SENP7 block inactive.
Cc1ccc(-c2nc(-c3ccccn3)no2)cc1Cl was read as Platelet DG rel inactive, SENP8 block-1 inactive, SENP8 block-2 96, HSP90 inh 64, SENP6 inh 95 and SENP7 block 99.
CCCCCC(=O)Nc1nc(C)c(-c2csc(Nc3ccccc3OC)n2)s1 was read as Platelet DG rel inactive, SENP8 block-1 inactive, SENP8 block-2 inactive, HSP90 inh inactive, SENP6 inh inactive and SENP7 block inactive.
Screening CCc1ccc(N2CC(C(=O)OCC(=O)N(CC)c3c(N)n(Cc4ccccc4)c(=O)[nH]c3=O)CC2=O)cc1 (stereo unspecified) returned SENP8 block-1 inactive.
Cc1cc2ncn(/N=C/c3ccc([N+](=O)[O-])s3)c2cc1C was read as Platelet DG rel inactive, SENP8 block-1 inactive and HSP90 inh inactive.
Screening CC(C)CC(=O)N1CCN(c2ccc([N+](=O)[O-])c(NCc3ccccc3)c2)CC1 returned Platelet DG rel inactive, SENP8 block-1 53.6, SENP8 block-2 inactive, HSP90 inh inactive, SENP6 inh inactive and SENP7 block inactive.
Screening CC1(C)CC(=O)C(C2C3=C(CC(C)(C)CC3=O)Oc3c(Br)cc(Br)cc32)=C(O)C1 (stereo unspecified) returned Platelet DG rel inactive, SENP8 block-1 inactive, SENP8 block-2 inactive, HSP90 inh inactive, SENP6 inh inactive and SENP7 block inactive.
Screening CCOC(=O)C1CCN(c2ncnc3cc(OC)c(OC)cc23)CC1 returned Platelet DG rel 58, SENP8 block-1 inactive, SENP8 block-2 inactive, HSP90 inh inactive, SENP6 inh inactive and SENP7 block inactive.
Cc1cc(OCc2nc3ccccc3s2)ccc1N was read as Platelet DG rel inactive, SENP8 block-1 inactive, SENP8 block-2 54, HSP90 inh inactive, SENP6 inh 70 and SENP7 block inactive.
Screening COc1cccc(-c2cc(NC=O)c3ncc(-c4ccc(C(C)=O)cc4)n3c2)c1 returned SENP8 block-1 inactive.
`CC(=O)Nc1ccc2ccccc2c1` gave Platelet DG rel inactive, SENP8 block-1 inactive, SENP8 block-2 inactive, HSP90 inh inactive, SENP6 inh inactive and SENP7 block inactive.
`CCOC(=O)C1CCN(C(=O)c2sc3nc(-c4ccccc4)cn3c2C)CC1` gave Platelet DG rel inactive, SENP8 block-1 inactive, SENP8 block-2 inactive, HSP90 inh inactive, SENP6 inh inactive and SENP7 block inactive.
Screening COC(=O)CS(=O)(=O)c1ccc2c(c1)CC(=O)N2 returned Platelet DG rel 64.4, SENP8 block-1 inactive, SENP8 block-2 inactive, HSP90 inh inactive, SENP6 inh inactive and SENP7 block inactive.
COc1cccc(-c2[nH]nc3c2C(c2ccsc2)C(C#N)=C(N)O3)c1 (stereo unspecified) was read as Platelet DG rel inactive, SENP8 block-1 inactive, SENP8 block-2 inactive, HSP90 inh 16, SENP6 inh inactive and SENP7 block inactive.
CCc1ccc(/C=C/C(=O)C2C(=O)c3ccccc3C2=O)cc1 was read as Platelet DG rel inactive, SENP8 block-1 50, SENP8 block-2 inactive, HSP90 inh inactive, SENP6 inh inactive and SENP7 block inactive.
Screening CC(C)CN1CCN(Cc2ccc(Oc3ncccn3)cc2)CC1CCO (stereo unspecified) returned Platelet DG rel inactive, SENP8 block-1 inactive, SENP8 block-2 inactive, HSP90 inh 16, SENP6 inh inactive and SENP7 block inactive.
Cn1nc(-c2ccccn2)nc2c(=O)n(C)c(=O)nc1-2 was read as Platelet DG rel 148, SENP8 block-1 93, SENP8 block-2 97, HSP90 inh 87, SENP6 inh inactive and SENP7 block 96.
O=C(NC(=S)NNC(=O)c1ccccc1O)c1ccc([N+](=O)[O-])cc1 was read as Platelet DG rel inactive, SENP8 block-1 inactive, SENP8 block-2 inactive, HSP90 inh inactive, SENP6 inh 76.7 and SENP7 block inactive.
Screening O=C1C(NS(=O)(=O)c2ccc(Cl)cc2)=C(N2CCCCC2)C(=O)c2ccccc21 returned Platelet DG rel inactive, SENP8 block-1 46, SENP8 block-2 inactive, HSP90 inh inactive, SENP6 inh inactive and SENP7 block inactive.
Cc1cccc(NC(=O)CC2SC(=O)N(c3ccccc3)C2=O)c1 (stereo unspecified) was read as Platelet DG rel 67, SENP8 block-1 inactive, SENP8 block-2 inactive, HSP90 inh inactive, SENP6 inh inactive and SENP7 block inactive.
Screening CC(C)(C)c1ccc(S(=O)(=O)/N=C2\C=C(NS(=O)(=O)c3ccccc3)C(=O)c3ccccc32)cc1 returned Platelet DG rel inactive, SENP8 block-1 51.1, SENP8 block-2 inactive, HSP90 inh inactive, SENP6 inh inactive and SENP7 block inactive.
For Cc1cc(/C=C(\C#N)C(=O)Nc2ccccc2)c(C)n1-c1cccnc1 the results were Platelet DG rel inactive, SENP8 block-1 inactive, SENP8 block-2 inactive, HSP90 inh inactive, SENP6 inh inactive and SENP7 block inactive.
Screening COc1ccc(C2SCCN2S(=O)(=O)c2ccc(F)cc2)cc1OC (stereo unspecified) returned Platelet DG rel inactive, SENP8 block-1 inactive, SENP8 block-2 inactive, HSP90 inh inactive, SENP6 inh inactive and SENP7 block inactive.
Screening CCOC(=O)N1CCN(C2=C(NS(=O)(=O)c3ccccc3)C(=O)c3ccccc3C2=O)CC1 returned Platelet DG rel inactive, SENP8 block-1 54, SENP8 block-2 inactive, HSP90 inh inactive, SENP6 inh inactive and SENP7 block inactive.
